Measurements as given in ChEMBL document CHEMBL3433997, “St. Jude Leishmania screening dataset” (2016).

The molecules below were run against Solute carrier family 2, facilitated glucose transporter member 1 (Homo sapiens) (UniProt P11166) (assay: ST_JUDE_LEISH: Cytotoxicity at 2uM final concentration against transgenic Leishmania Mexicana promastigotes LmGLUT1 that are glucose transport deficient and complemented with the human glucose transporter GLUT1. Activity is measured by DNA content using SYBR green in vitro).
Chain of Solute carrier family 2, facilitated glucose transporter member 1 (Homo sapiens) (P11166 whole entry): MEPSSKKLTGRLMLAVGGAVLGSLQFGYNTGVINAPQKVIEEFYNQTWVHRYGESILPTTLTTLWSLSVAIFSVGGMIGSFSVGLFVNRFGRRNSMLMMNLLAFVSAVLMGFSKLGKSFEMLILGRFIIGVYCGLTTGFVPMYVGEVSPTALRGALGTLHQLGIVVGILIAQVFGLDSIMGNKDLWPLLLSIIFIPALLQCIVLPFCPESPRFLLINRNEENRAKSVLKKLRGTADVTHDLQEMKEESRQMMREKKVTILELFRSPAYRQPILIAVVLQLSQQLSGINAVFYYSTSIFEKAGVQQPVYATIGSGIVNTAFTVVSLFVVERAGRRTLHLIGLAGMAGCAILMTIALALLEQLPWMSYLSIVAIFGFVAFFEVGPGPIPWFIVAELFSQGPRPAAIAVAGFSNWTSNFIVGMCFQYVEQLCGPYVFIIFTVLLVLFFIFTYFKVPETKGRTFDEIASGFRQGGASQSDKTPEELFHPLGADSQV
Type: functional

| Structure (SMILES) | inhibition [%] |
| --- | --- |
| O=C(Nc1ccc(CCNC2=NCCN2)cc1)Nc1ccc(CCNC2=NCCN2)cc1 | 3.77 |
| COc1ccc(NC(=O)C2c3ccccc3C(=O)N(C3CCCC3)C2c2cccs2)c(OC)c1 (stereo not given) | 1.15 |
| CC(C)c1cc2c(ccc3nc(N)nc(N)c32)o1 | 3.76 |
| O=C(Nc1ccc2c(c1)CCNCC2)c1ccc(-c2ccc(Cl)cc2)cc1 | 58.3 |
| N#Cc1ccc2c(c1)CCN(CCC1CCC(NC(=O)/C=C/c3c[nH]c4ccc(F)cc34)CC1)CC2 (stereo not given) | 0.97 |
| CCN(CC)CCCC(C)Nc1c(-c2ccc(C)cc2)cnc2ccccc12 (stereo not given) | 9.89 |
| CN1CCN(CCCN(Cc2ccc(-c3cccc(CNCc4ccc5c(c4)OCO5)c3)cc2)C(=O)NCCc2ccccc2)CC1 | 5.4 |
| Cc1cc(N[C@@H](C)C(=O)Nc2ccccc2)nc(NCCc2ccc(F)cc2)n1 | 2.77 |
| CN(C)CCN(C)Cc1ccc(-c2ccc3c(Nc4ccc(Cl)cc4F)ccnc3c2)o1 | 1.16 |
| CN1CCN(CCCN(Cc2csc(-c3ccc(CNCc4ccccc4)cc3)n2)S(=O)(=O)c2ccccc2)CC1 | 12.2 |
| Cc1cccc2nc(-c3cccc(-c4cccc(NC(=O)c5cnn6cccnc56)c4)c3)[nH]c12 | 5.09 |
| Cc1ccccc1Nc1nc(NCc2ccccc2)nc2ccccc12 | 14.9 |
| CCCC1N=C(N)N=C(N)N1c1cccc([N+](=O)[O-])c1 (stereo not given) | 1.33 |
| COc1cc(F)c2ncc(Cl)c([C@H](O)CN3CCC(NCc4cc5c(cn4)OCCO5)CC3)c2c1 | 7.62 |
| CC(Cc1ccc(NC(=O)c2ccc(CNCCCCc3ccccc3)cc2)cc1)NCCc1cccc(Cl)c1 (stereo not given) | 106 |
| Nc1ccc2nc(C=Cc3ccccc3)[nH]c2c1 | 1.45 |
| Cc1cccc2nc(-c3ccc(-c4ccc(CN5CCC(C(N)=O)CC5)cc4)cc3)[nH]c12 | 6.51 |
| Cn1c(/C=C/C(=O)NC2CCC(CCN3CCc4ccc(C#N)cc4CC3)CC2)cc2ccccc21 (stereo not given) | 2.51 |
| Nc1nnc(-c2ccc(Cl)c(Br)c2)c(N)n1 | -0.74 |
| Cc1cccc(C)c1CNc1ccnc2cc(Br)ccc12 | 9.73 |

| Structure (SMILES) | inhibition [%] |
| --- | --- |
| COc1ccc(CCNc2ccnc3cc(Cl)ccc23)cc1OC | 2.61 |
| COc1cc2nc(N3CCC(c4ccccc4)CC3)nc(NCc3ccc(=O)[nH]c3)c2cc1OC | 1.44 |
| CC(=O)Nc1nc(C(=O)Nc2cccc(-c3ccc(-c4nc5cccc(C)c5[nH]4)cc3)c2)cs1 | 8.06 |
| CCCN(C(=O)c1ccccc1C)c1nnc(-c2ccccc2C)s1 | -1.25 |
| CC(O)C1CCCCN1C(=O)c1ccc(-c2cccc(-c3nc4cc(F)ccc4[nH]3)c2)cc1 (stereo not given) | 3.01 |
| O=C(/C=C/c1cccs1)NCC(NCCCNc1cc(=O)c2ccccc2[nH]1)c1cc(Br)cc(Br)c1 (stereo not given) | 4.13 |
| C[C@@H]1CN(C(c2cccc(O)c2)c2cccc(C(=O)N(C)c3cccc(F)c3)c2)[C@@H](C)CN1C(c1cccc(O)c1)c1cccc(C(=O)N(C)c2cccc(F)c2)c1 (stereo not given in full) | 3.79 |
| COc1cccc2c(NN=Cc3cccc(Cl)c3)cc(C)nc12 | -0.65 |
| O=C(Nc1cccc(-c2cccc(-c3nc4ccccc4[nH]3)c2)c1)c1ccoc1 | 7.02 |
| COc1ccc(CCNCCCCCCNCCc2ccc(-c3ccccc3)cc2)cc1OC | 92.8 |
| O=C(NCCCCN1CCC(c2ccc3c(c2OCCCO)CCCC3)CC1)c1ccc(-c2ccc(C(F)(F)F)cc2)cc1 | 1.13 |
| CCOc1ccc(NC(C)=O)c(O)c1 | 5.79 |
| COc1cc(CN2CCC(NC(=O)[C@H](Cc3ccccc3)NC(=O)Nc3ccc(Oc4ccccc4)cc3)C2)ccc1O (stereo not given in full) | 0.58 |
| Cc1cccc(Cl)c1Nc1nnc(-c2cccc(C(=O)NC[C@@H]3CC[C@H]4C[C@@H]3C4(C)C)c2)o1 | 10.6 |
| CN1CCN(c2ccnc3ccc(NC(=O)Cc4ccc5ccccc5c4)cc23)CC1 | 0.96 |
| CC(C)N1CCN(CCCNc2c3ccccc3nc3ccccc23)CC1 | 40.1 |
| COc1ccc(O)c(C(=O)c2cc(C(=O)NCCc3ccccc3)c(=O)n(CCc3ccccc3)c2)c1 | 4.48 |
| Clc1ccc2c(NCc3ccc4c(c3)OCO4)ccnc2c1 | 6 |
| COc1ccc(Cc2c(C)nc3nc(N)nc(N)c3c2C)cc1OC | 13.6 |
| O=c1cc(NCCCNCc2cc3ccccc3s2)[nH]c2ccccc12 | 4.89 |

What follows are molecules tested against Hexose transporter 1 (Plasmodium falciparum) (UniProt O97467) (assay: ST_JUDE_LEISH: Cytotoxicity at 2uM final concentration against transgenic Leishmania Mexicana promastigotes LmPfHT that are glucose transport deficient and complemented with the Plasmodium falciparum hexose transporter. Activity is measured by DNA content using SYBR green in vitro).
Type: functional

| Structure (SMILES) | inhibition [%] |
| --- | --- |
| O=C(Nc1ccc(CCNC2=NCCN2)cc1)Nc1ccc(CCNC2=NCCN2)cc1 | 3.97 |
| COc1ccc(NC(=O)C2c3ccccc3C(=O)N(C3CCCC3)C2c2cccs2)c(OC)c1 (stereo not given) | -0.63 |
| CC(C)c1cc2c(ccc3nc(N)nc(N)c32)o1 | 5.34 |
| O=C(Nc1ccc2c(c1)CCNCC2)c1ccc(-c2ccc(Cl)cc2)cc1 | 104 |
| N#Cc1ccc2c(c1)CCN(CCC1CCC(NC(=O)/C=C/c3c[nH]c4ccc(F)cc34)CC1)CC2 (stereo not given) | 3.57 |
| CCN(CC)CCCC(C)Nc1c(-c2ccc(C)cc2)cnc2ccccc12 (stereo not given) | 7.44 |
| CN1CCN(CCCN(Cc2ccc(-c3cccc(CNCc4ccc5c(c4)OCO5)c3)cc2)C(=O)NCCc2ccccc2)CC1 | 2.67 |
| Cc1cc(N[C@@H](C)C(=O)Nc2ccccc2)nc(NCCc2ccc(F)cc2)n1 | 4.77 |
| CN(C)CCN(C)Cc1ccc(-c2ccc3c(Nc4ccc(Cl)cc4F)ccnc3c2)o1 | 2.08 |
| CN1CCN(CCCN(Cc2csc(-c3ccc(CNCc4ccccc4)cc3)n2)S(=O)(=O)c2ccccc2)CC1 | 15.3 |
| Cc1cccc2nc(-c3cccc(-c4cccc(NC(=O)c5cnn6cccnc56)c4)c3)[nH]c12 | 4.22 |
| Cc1ccccc1Nc1nc(NCc2ccccc2)nc2ccccc12 | 10.9 |
| CCCC1N=C(N)N=C(N)N1c1cccc([N+](=O)[O-])c1 (stereo not given) | -0.09 |
| COc1cc(F)c2ncc(Cl)c([C@H](O)CN3CCC(NCc4cc5c(cn4)OCCO5)CC3)c2c1 | 7.47 |
| CC(Cc1ccc(NC(=O)c2ccc(CNCCCCc3ccccc3)cc2)cc1)NCCc1cccc(Cl)c1 (stereo not given) | 102 |
| Nc1ccc2nc(C=Cc3ccccc3)[nH]c2c1 | 0.85 |
| Cc1cccc2nc(-c3ccc(-c4ccc(CN5CCC(C(N)=O)CC5)cc4)cc3)[nH]c12 | 5.37 |
| Cn1c(/C=C/C(=O)NC2CCC(CCN3CCc4ccc(C#N)cc4CC3)CC2)cc2ccccc21 (stereo not given) | 4.9 |
| Nc1nnc(-c2ccc(Cl)c(Br)c2)c(N)n1 | 1.8 |
| Cc1cccc(C)c1CNc1ccnc2cc(Br)ccc12 | 8.34 |

| Structure (SMILES) | inhibition [%] |
| --- | --- |
| COc1ccc(CCNc2ccnc3cc(Cl)ccc23)cc1OC | 2.36 |
| COc1cc2nc(N3CCC(c4ccccc4)CC3)nc(NCc3ccc(=O)[nH]c3)c2cc1OC | 1.5 |
| CC(=O)Nc1nc(C(=O)Nc2cccc(-c3ccc(-c4nc5cccc(C)c5[nH]4)cc3)c2)cs1 | 7.51 |
| CCCN(C(=O)c1ccccc1C)c1nnc(-c2ccccc2C)s1 | 0.17 |
| CC(O)C1CCCCN1C(=O)c1ccc(-c2cccc(-c3nc4cc(F)ccc4[nH]3)c2)cc1 (stereo not given) | 2.87 |
| O=C(/C=C/c1cccs1)NCC(NCCCNc1cc(=O)c2ccccc2[nH]1)c1cc(Br)cc(Br)c1 (stereo not given) | 3.76 |
| C[C@@H]1CN(C(c2cccc(O)c2)c2cccc(C(=O)N(C)c3cccc(F)c3)c2)[C@@H](C)CN1C(c1cccc(O)c1)c1cccc(C(=O)N(C)c2cccc(F)c2)c1 (stereo not given in full) | 2.73 |
| COc1cccc2c(NN=Cc3cccc(Cl)c3)cc(C)nc12 | 0.14 |
| O=C(Nc1cccc(-c2cccc(-c3nc4ccccc4[nH]3)c2)c1)c1ccoc1 | 5.63 |
| COc1ccc(CCNCCCCCCNCCc2ccc(-c3ccccc3)cc2)cc1OC | 94.9 |
| O=C(NCCCCN1CCC(c2ccc3c(c2OCCCO)CCCC3)CC1)c1ccc(-c2ccc(C(F)(F)F)cc2)cc1 | 3.02 |
| CCOc1ccc(NC(C)=O)c(O)c1 | 5.38 |
| COc1cc(CN2CCC(NC(=O)[C@H](Cc3ccccc3)NC(=O)Nc3ccc(Oc4ccccc4)cc3)C2)ccc1O (stereo not given in full) | 1.77 |
| Cc1cccc(Cl)c1Nc1nnc(-c2cccc(C(=O)NC[C@@H]3CC[C@H]4C[C@@H]3C4(C)C)c2)o1 | 8.97 |
| CN1CCN(c2ccnc3ccc(NC(=O)Cc4ccc5ccccc5c4)cc23)CC1 | 2.53 |
| CC(C)N1CCN(CCCNc2c3ccccc3nc3ccccc23)CC1 | 58 |
| COc1ccc(O)c(C(=O)c2cc(C(=O)NCCc3ccccc3)c(=O)n(CCc3ccccc3)c2)c1 | 3.07 |
| Clc1ccc2c(NCc3ccc4c(c3)OCO4)ccnc2c1 | 8.03 |
| COc1ccc(Cc2c(C)nc3nc(N)nc(N)c3c2C)cc1OC | 15 |
| O=c1cc(NCCCNCc2cc3ccccc3s2)[nH]c2ccccc12 | 6.01 |
